Among all 190,000 compounds or so, about 1,700 (0.89%) were called active. Many of the other results were omitted from the sample, so actives are more common in it than they were. A number with no mark means an inactive call.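 The calls were made as follows: active = inhibition above the mean inhibition across all screened compounds plus 3 SD (cut at about 44% in these data); inactive = the rest.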

The assay is described as follows: IL-6 driven STAT3 reporter inhibitors, primary screen, U3A cells, luciferase, luminescence, MLSCN library (AID 862).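 Also: 0% = DMSO only wells and 100% = 100 µM nifuroxazide control wells.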 Particulars: IL-6 STAT3-luciferase reporter, at 5.5 µM, stronger effect = higher value, host cell line lacks STAT1. (Reporter assays use an easily measured gene product as a stand-in for the process of interest.)
Usually inhibition stands for the drop in the measured response relative to a control, in per cent. Take `COc1ccc(Nc2nc(-c3ccccc3)cs2)cc1`: the inhibition was -10.2%.
To `O=C(NC(Nc1nc2ccc([N+](=O)[O-])cc2s1)(C(F)(F)F)C(F)(F)F)c1ccccc1` belongs 92.4% (active).
Turning to `CC1=CC=CN2C1=NC(=O)CC2(C)C(=O)N(CC(=O)NC1CCCC1)c1ccccc1C` (centres undefined), the inhibition was 4.4%.
Next, `COc1ccc(C(=O)Nc2nncs2)c(OC)c1`: 8.6%; `CCOc1ccc(-c2nnc(-c3ccco3)o2)cc1`: 77.6% (active).
To `C/C(=N\NC(=O)CSc1nc2ccccc2c(=O)n1-c1ccccc1C)c1cccs1` belongs -9.1%; to `Cc1ccc(-c2csc(NC(=O)Cc3cccs3)n2)cc1C`, 12.1%.
For the compound `Cn1c(-c2ccco2)nc2cc3ccccc3cc21`, the inhibition was 79.1% (active).
In the case of `Cc1cc(C(=O)COc2ccccc2[N+](=O)[O-])c(C)n1-c1cccc(S(=O)(=O)N2CCOCC2)c1`, the inhibition was -4.1%.
To `COc1ccccc1C1SCCN1C(=O)c1ccc([N+](=O)[O-])cc1` (centres undefined) belongs -1.1%; to `c1ccc(-c2[nH]ncc2-c2nc3ccccc3[nH]2)cc1`, 15.2%; to `CCOc1c(Cl)cc(/C=N/O)cc1OC`, 1.3%.
Next, `COC(=O)CC1=NN(c2ccccc2)C(=O)C1`: 3.8%.
Turning to `CCC(=O)NC(=Nc1nc2ccccc2s1)NC(=O)CC`, the inhibition was 12.8%.
Next, `COc1ccccc1C(=O)Nc1ccc(OCc2nnc3c4ccccc4c(C)nn23)cc1`: 21.6%; `Cc1ccc(-n2ncc3c(N4CCN(c5ccc(F)cc5)CC4)ncnc32)c(C)c1`: 69.6% (active).
In the case of `COc1ccc(/C=C/C2=CC(C)(C)NC(=S)N2)c(OC)c1`, the inhibition was 9.7%.
As to `CCCCOc1ccc(-c2nnc(-c3ccco3)o2)cc1`, the inhibition is 51.7% (active).
As to `Cc1cc(C)c2nc(NC(=O)c3ccc4c(c3)OCO4)sc2c1`, the inhibition was 6.8%.
Regarding `CCOCCCNCc1ccc(OCc2ccc(F)cc2)c(OC)c1`, the inhibition was 5.2%.
In the case of `CCC(C)CN1CCC(CO)(Cc2ccccc2Cl)CC1` (centres undefined), the inhibition is 3.5%.
To `CCCOC(=O)c1[nH]c2c(c1C)C(=O)CC(c1cccs1)C2` (centres undefined) belongs 3.8%.
With `O=c1cc(CSc2ccc(Cl)cc2)nc(N2CCOCC2)[nH]1`, the inhibition was -7.4%.
To `Oc1c(Cl)cc(Cl)c(Cl)c1Cc1c(O)c(Cl)cc(Cl)c1Cl` belongs 43.6% (active); to `CN(c1ccccc1)c1nc(N)c([N+](=O)[O-])c(NCc2ccco2)n1`, -0.4%; to `COc1ccc(CCNC(=O)Cn2c(=O)n(CC3CCCO3)c(=O)c3ccccc32)cc1OC` (centres undefined), 10.4%.
To `Cc1ccc(CN(Cc2cccnc2)C(=S)Nc2cccc(Cl)c2C)cc1` belongs 9.3%.
Next, `COc1c(Cl)cc(C(=O)Nc2ccc(Cl)cn2)cc1Cl`: -37.3%; `COc1ccc(C2=Nc3cc(C)ccc3OC2)cc1`: 66.7% (active).
For `COc1nc(-c2ccc(Cl)cc2)ccc1-c1noc(-c2cccs2)n1`, the inhibition is -4.2%.
Next, `CCOC(=O)C(C)Sc1nc2ccccc2c(=O)n1CC1CCCCC1` (centres undefined): -5.1%.
To `O=C(Nc1ccccc1C(=O)N1CCOCC1)c1ccc(CSc2ccccc2)cc1` belongs 24%; to `COC(=O)NC1(C(F)(F)F)NC(=O)N(C2CCCCC2)C1=O` (centres undefined), 7.4%; to `COc1ccc(Cn2c(=O)sc3ccccc32)cc1OC`, 51.6% (active).
To `Cn1nnnc1SCC(=O)Nc1nc2ccccc2s1` belongs -2.9%.
On to `COc1ccc(C(=O)Nc2ccccc2C(=O)N/N=C/c2ccccc2OC)cc1`, for which the inhibition is 1.8%.
To `O=c1oc(/C=C/c2ccccc2)nc2ccccc12` belongs 44.2% (active).
Next, `COc1ccc(N=Cc2c(O)[nH]c3ccccc23)cc1OC`: 40.4%.
For `CC1CCN(c2ccc(C(=O)Nc3nnc(C4CC4)s3)cc2[N+](=O)[O-])CC1`, the inhibition was -3%.
Next, `CCSc1nnc(NC(=O)Cc2ccccc2OC)s1`: 1.7%; `C1CC1Cc1noc(CN2CCN(CC3CC3)CC2)n1`: 2.5%; `COc1ccccc1Oc1ccc(S(=O)(=O)Nc2cccnc2)cc1`: 48.9% (active).
To `COc1ccc(S(=O)(=O)Nc2cccnc2)c(Cl)c1Cl` belongs 5.5%; to `NC(=O)Cc1nc2scc(-c3ccc(Cl)cc3)c2c(=O)[nH]1`, 16%; to `COc1ccccc1CNC(=O)c1ccc(SC)cc1OC`, 11.4%.
To `CCCC(c1nnnn1C(C)(C)C)N1CCN(Cc2ccccc2)CC1` (centres undefined) belongs -0.6%.
Take `c1ccc(C2CNCc3c2ccc2ccccc32)cc1` (centres undefined): the inhibition is 3.3%.
To `O=C(c1cn(-c2ccccc2)nc1-c1cc2ccccc2oc1=O)N1CCOCC1` belongs 11.6%.
For `CCCCCc1ccc(-c2ccc(C(=O)O)cc2)nc1`, the inhibition was 52.6% (active).
To `CNC(=O)CN1C(=O)c2ccccc2S1(=O)=O` belongs 10.2%.
Take `Nc1c(C(=O)O)cnn1-c1ccccc1`: the inhibition is -7.4%.
To `Cc1cc[n+](-c2[nH]c(=O)sc2/C=N/NC(=O)c2ccccc2[O-])cc1C` belongs 6.7%.
Next, `O=C(Nc1nc2ccccc2s1)c1ccc2c(c1)OCO2`: 61.3% (active); `COc1cccc(C(=O)Nc2ccc(NC(=O)c3ccco3)cn2)c1`: 12.2%; `O=c1[nH]oc(O)c1-c1ncc(C(F)(F)F)cc1Cl`: -6.5%.
To `O=c1c2ccccc2nc2n1C(CSCc1cccc(C(F)(F)F)c1)CS2` (centres undefined) belongs 49.3% (active); to `O=C(NCCc1ccccc1)c1ccc(OCCOc2ccccc2)cc1`, -1.4%; to `O=C(COC(=O)c1n[nH]c2ccccc12)NCc1ccccc1`, 5.8%.
As to `COC(=O)Cn1cc(/C=C/[N+](=O)[O-])c2ccccc21`, the inhibition was -0.7%.
Next, `O=C(Nc1nc(-c2ccncc2)cs1)C1COc2ccccc2O1` (centres undefined): 22.6%; `c1ccc(-c2nc(NCc3ccco3)c3ccccc3n2)cc1`: -1%; `Cc1cccc(C(=O)Nc2ccccc2C(=O)NCc2cccnc2)c1`: 10.3%.
To `Cc1cc(N/C=C\C(=O)c2ccc(Cl)c(Cl)c2)no1` belongs -7.8%.
For the compound `CN(Cc1cccnc1)C(=O)c1cc(COc2ccc3ncccc3c2)on1`, the inhibition was 79.1% (active).
On to `O=C(CC(O)(C(F)(F)F)C(F)(F)F)Nc1ccc(Cl)c(Cl)c1`, for which the inhibition was 65.1% (active).
Next, `Cn1cccc1-c1nc2ccccc2n1C`: 16.4%.
Next, `CCOc1cccc(/C=N/N2C(=O)CSC2=S)c1O`: 2.5%; `COc1ccc(-c2cn3cccnc3n2)cc1`: 10.6%; `Cc1cccc2c(=O)n3c(nc12)CCCCC3`: 2.1%.

Source of the values: PubChem BioAssay AID862 (The Scripps Research Institute Molecular Screening Center, 2007).
